Reference: PubChem BioAssay (NCI)
Compounds without any hit were thinned out: in the full panel of roughly 79,000, 15% have a hit. Active and inactive are the calls of the source. No stated cut-off is given here; in the data, active means growth inhibition above about 70%; inactive means the rest. Where a SMILES comes first, the peptide text is derived from it. [ ]: non-standard residue; d: D form. Abu = CC[CH](N)C(=O)O

Tests used:
[1] = NCI Yeast Anticancer Drug Screen. Data for the rad50 strain (AID 155);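 further: 0% = growth of vehicle-only cultures of the same strain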; settings: S. cerevisiae rad50 strain growth inhibition; at 50.0 µM; hits give high values
Procedure, shortened: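 DNA repair mutant yeast, compound exposure, growth read-out; inhibition is taken relative to vehicle.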

[2] = NCI Yeast Anticancer Drug Screen. Data for the mec2-1 strain (AID 157); settings: S. cerevisiae mec2-1 strain, at 50.0 µM, hits give high values
Procedure, shortened: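 Strain: mec2-1 (DNA repair/cell cycle alteration). Compound exposure, then growth measured; inhibition expressed relative to vehicle.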

[3] = NCI Yeast Anticancer Drug Screen. Data for the sgs1 mgt1 strain (AID 161);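 further: 0% = growth of cultures given vehicle only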; settings: S. cerevisiae sgs1 mgt1 strain, at 50.0 µM, hits give high values
Procedure, shortened: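 Inhibition of yeast growth, normalised to vehicle-treated controls, is reported for a strain bearing genetic alterations in DNA damage repair.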

[4] = NCI Yeast Anticancer Drug Screen. Data for the cln2 rad14 strain (AID 165);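 further: 0% = growth equal to vehicle treated cultures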; settings: S. cerevisiae cln2 rad14 strain, at 50.0 µM, hits give high values
Procedure, shortened: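 Compounds are applied to the cln2 rad14 yeast strain, and growth is then compared with that of vehicle-treated cultures to give inhibition.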

[5] = NCI Yeast Anticancer Drug Screen. Data for the bub3 strain (AID 167); settings: S. cerevisiae bub3 mutant strain, at 50.0 µM, hits give high values
Procedure, shortened: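 In this screen, a yeast mutant lacking normal mitotic checkpoint function is challenged with compound. Relative growth versus vehicle gives the inhibition value.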

[6] = NCI Yeast Anticancer Drug Screen. Data for the mlh1 rad18 strain (AID 175); settings: S. cerevisiae mlh1 rad18 strain growth inhibition; at 50.0 µM; hits give high values
Procedure, shortened: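 Read-out is yeast growth inhibition, calculated against vehicle-only controls. The compound was applied to a strain engineered with DNA damage repair alterations.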

Measured: growth inhibition

Cc1cc(NCCN(C(C)C)C(C)C)nc(Nc2nc3cc(Cl)c(Cl)cc3[nH]2)n1
inactive: [2] 39.2% | [4] 11.7% | [5] 23.1% | [6] 55.6%
active: [1] 75.8% | [3] 77.8%

Clc1ccc2ccccc2n1
inactive: [1] 15.1% | [2] -1.65% | [3] -6.4% | [4] -23.1% | [5] 9.8% | [6] -8.15%

O=C(O)CC(O)c1ccccc1 (stereo not given)
inactive: [1] 30.8% | [2] 13.6% | [3] 16.6% | [4] 17.1% | [5] -0.95% | [6] 18.6%

CS(=O)(=O)C(C#N)c1nc2ccccc2nc1Cl (stereo not given)
inactive: [1] -20.6% | [2] -17.7% | [3] -53.1% | [4] -9.6% | [5] -42% | [6] -30.6%

Nc1nc(-c2ccc(Cl)c(Cl)c2)cc(-c2cc(-c3ccc(Cl)c(Cl)c3)nc(N)n2)n1
inactive: [1] 24.9% | [2] 2.55% | [3] 7.55% | [4] 21.6% | [5] 4.2% | [6] 11%

CC/C=C\CCOC(=O)C1OC1c1ccccc1 (stereo not given)
inactive: [1] 8.15% | [2] 17.3% | [3] -8.75% | [4] 10.9% | [5] 0% | [6] 1.5%

CCCCCCCCCCCCCCCCCC(=O)O
inactive: [1] -5.2% | [2] -17.4% | [3] 0.1% | [4] -5.75% | [5] -17.1% | [6] 6.05%

COc1ccc(N)c(C(=O)CCNC(C)=O)c1
inactive: [1] -23.2% | [2] -9.7% | [3] -21.2% | [4] -7.05% | [5] -26.6% | [6] -25.4%

Cc1cn(C2OC(CO[Si](C)(C)C(C)(C)C)C(N(C)O[Si](C)(C)C(C)(C)C)C2[Se]c2ccccc2)c(=O)[nH]c1=O (stereo not given)
inactive: [1] -15.5% | [2] -3.1% | [3] 0.5% | [4] -8.65% | [5] -9.85% | [6] -15.2%

CCOC(=O)C(CC)(C(=O)OCC)C(C)CC (stereo not given)
inactive: [1] 11.3% | [2] -1.65% | [3] 15.1% | [4] -5.9% | [5] -7.55% | [6] -1.25%

O=c1/c(=C/c2ccc(Cl)cc2Cl)sc2nc3ccccc3n12
inactive: [1] 4.1% | [2] -23.4% | [3] -0.15% | [4] -12.8% | [5] -22.5% | [6] -7.45%

COc1ccc(N=N/C(=N/NC(=O)c2ccccc2)c2ccc(N(CCC#N)CCC#N)cc2C)cc1
inactive: [1] -4.35% | [2] -13.5% | [3] -22.8% | [4] -7.2% | [5] -23.1% | [6] -44.5%

c1ccc2cc(N=NNc3ccc4ccccc4c3)ccc2c1
active: [6] 74%
inactive: [1] 63.6% | [2] -4.1% | [3] 27.9% | [4] -30.6% | [5] 47.5%

O=C1Nc2cccc3cc(NCC(O)CCCl)cc1c23 (stereo not given)
inactive: [1] 17.4% | [2] 3.1% | [3] 18.2% | [4] -5.8% | [5] 14.6% | [6] 20.6%

CCOC(=O)CC1CC2c3cc(OC)c(OC)cc3CCN2CC1CC (stereo not given)
inactive: [1] 3.1% | [2] 12.8% | [3] -6.7% | [4] -5.25% | [5] 1.95% | [6] 13.8%

N#Cc1c(N)nc([Se]CC(=O)c2ccc(Cl)cc2)c(C#N)c1-c1ccco1
inactive: [1] -7.45% | [2] -3.45% | [3] 2.3% | [4] 9.4% | [5] 4.1% | [6] 10.9%

COC(=O)CCNCCSC(=O)c1ccccc1
inactive: [1] 23.5% | [2] -9.1% | [3] -6% | [4] 12.9% | [5] 8.55% | [6] 4.6%

CCC/C=C(\CC)COC(=O)Nc1ccccc1
inactive: [1] -1.15% | [2] -19.6% | [3] -9.55% | [4] -47.9% | [5] -31.1% | [6] -1.75%

C=C1CC23CC[C@H]4[C@@](C)(CCC[C@@]4(C)C(=O)OC4OC(CO)C(O)C(O)C4O)[C@@H]2CC[C@@]1(OC1OC(CO)C(O)C(O)C1OC1OC(CO)C(O)C(O)C1O)C3 (stereo not given in full)
inactive: [1] -6.6% | [2] -38.5% | [3] -38.1% | [4] 25.4% | [5] -39.4% | [6] -16%

CC1=C(c2cc(C(=O)Nc3cc(C)ccc3C)nc(N)n2)Sc2ccccc2N1
inactive: [1] 5.25% | [2] -10.8% | [3] -25.8% | [4] -18.1% | [5] -13.1% | [6] -10.8%

CC(=NCCN=C(C)c1ccc(Br)cc1)c1ccc(Br)cc1
inactive: [1] 16.9% | [2] -6.95% | [3] -21.8% | [4] -2% | [5] 2.4% | [6] 1.1%

O=C(O)Cc1ccc(Br)cc1
inactive: [1] 29.4% | [2] -8.95% | [3] 11.9% | [4] 10.8% | [5] 1.1% | [6] 5.7%

O=C1CCC(=O)C(C(=O)CCC(=O)Nc2cccc(Cl)c2)C1 (stereo not given)
inactive: [1] -20.6% | [2] -6.5% | [3] -11.7% | [4] 19.8% | [5] 11.9% | [6] -4.9%

CC1(C(=O)O)C(=O)Oc2c1c1ccccc1c1ccccc21 (stereo not given)
inactive: [1] 15.3% | [2] 10.7% | [3] 0.75% | [4] 10.8% | [5] 16.3% | [6] 27.5%

CC1(C)N=C(C(N)=O)c2[nH]cnc2N1
inactive: [1] -2.55% | [2] 4.35% | [3] 12.8% | [4] 13.3% | [5] 11.3% | [6] -51.2%

COc1c(C)c(C)c(OC)c(CC(=O)O)c1C
inactive: [1] -3.05% | [2] -0.6% | [3] -3.7% | [4] -34.9% | [5] -17.7% | [6] 4.9%

COc1ccccc1N=Nc1c(O)n(-c2ccccc2C)c(=S)n(-c2ccccc2OC)c1=O
inactive: [1] 38.4% | [2] -9.7% | [3] 19.1% | [4] -12.8% | [5] -3.95% | [6] 3.2%

O=C1CCCC1Sc1ccccn1 (stereo not given)
inactive: [1] -14.4% | [2] -11.5% | [3] -29.6% | [4] -8.5% | [5] -7.15% | [6] -32.2%

Cc1c([N+](=O)[O-])cc(C(C)C)c(O)c1[N+](=O)[O-]
inactive: [1] 14.8% | [2] 25.3% | [3] 27.9% | [4] -6% | [5] -9.5% | [6] 66.2%

Cc1nnc(-n2nc(-c3ccc(Cl)cc3)cc2N)[nH]c1=O
inactive: [1] 54% | [2] 12.1% | [3] 22.4% | [4] 12.8% | [5] 23.4% | [6] 34%

Nc1c(Br)cc2c([nH]c(=O)c3cc(Br)ccc32)c1Br
inactive: [1] 47.1% | [2] 32.2% | [3] 27.1% | [4] 27.8% | [5] 8.75% | [6] 32.1%

Nc1ncnc2c1ncn2C(=O)NC12CC3CC(CC(C3)C1)C2
inactive: [1] 9.75% | [2] 14.6% | [3] 8.7% | [4] 18.1% | [5] 8.25% | [6] -8.2%

CC(=C/C=C/C=C(C)\C=C\C=C(\C)C(=O)O)/C=C/C=C(/C)C(=O)O
inactive: [1] 18.1% | [2] -7.95% | [3] 8.65% | [4] 7.75% | [5] 16.4% | [6] 16.9%

CC(C)NCC1CCCO1 (stereo not given)
inactive: [1] -6.65% | [2] -23.2% | [3] -16.4% | [4] 4.9% | [5] -5.7% | [6] -7.85%

C1Cc2nnnn2C1
inactive: [1] -7.4% | [2] -20.1% | [3] 0.9% | [4] -2.85% | [5] -7.95% | [6] 12.6%

Cc1cc2ccccc2c[n+]1CC(=O)c1ccc([N+](=O)[O-])cc1
inactive: [1] -4.1% | [2] 32.1% | [3] 62% | [4] -1.85% | [5] 7.35% | [6] 51.7%

CCC(N)C(=O)NC(C(N)=O)C(C)C (stereo not given) (H-[Abu]-Val-NH2; configuration not given here)
inactive: [1] 11.1% | [2] -9.75% | [3] -1.55% | [4] -42.4% | [5] -4.7% | [6] 13.2%

CC(=O)Nc1ccc2c(c1)C(=O)c1ccccc1-2
inactive: [1] 64.1% | [2] 16.1% | [3] 30.2% | [4] 26.3% | [5] -16.8% | [6] 31.4%

c1cc2cc(c1)CNCCNCCNCc1cccc(c1)CNCCNCCNC2
inactive: [1] -22.4% | [2] -17.4% | [3] -30.6% | [4] 16.9% | [5] 6% | [6] -2.9%

C=CCC12CCC(=O)[C@@]1(C)CC=C(O)C2=O (stereo not given in full)
inactive: [1] 8.6% | [2] -2.8% | [3] 17.2% | [4] -18.2% | [5] 0.6% | [6] 0.9%
